Measurements from PubChem BioAssay.
Active and inactive are the calls of the source.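 How the source made its calls: active means viability loss from added drug above about 55%, and viability with drug at most 40%, in both replicates (limit read from the data, passing the limit was not always enough); inconclusive means both conditions met in only one replicate; inactive means neither replicate meets both conditions.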

Assay: MRP1 drug-resistance reversers in H69AR cells – cell-based, doxorubicin co-treatment, pilot screen (AID 601)
Conditions: H69AR cells + 2 uM doxorubicin, CellTiter-Glo, 72 h; at 10 µM; stronger effect = higher value

| Structure (SMILES) | differential viability (reversal) |
| --- | --- |
| O=S(=O)(Nc1ccc(Cc2ccncc2)cc1)N1CCCC1 | -6.24% (inactive) |
| CCn1c(=O)cc(OCC(=O)NCCCN2CC(C)CC(C)C2)c2ccccc21 (stereo not given) | -0.8% (inactive) |
| Nn1c(SCC(=O)Nc2ccc3c(c2)OCO3)nnc1C1CC1 | 2% (inactive) |
| CCOP(=O)(c1ccc(N(C)C)cc1)C(O)c1ccccc1OC (stereo not given) | 3.56% (inactive) |
| COc1ccc(C(=O)N2CCSC2=S)cc1OC | -11.5% (inactive) |
| O=c1c2nnn(Cc3ccccc3)c2ncn1-c1ccccc1 | 5.12% (inactive) |
| CCOc1ccc(NC(=O)CN(C)S(=O)(=O)c2cccs2)cc1 | 6.1% (inactive) |
| O=c1[nH]c(SCc2cc(=O)n3ccccc3n2)nc2c1CCC2 | 1.62% (inactive) |
| Cc1ccc(O)c(NC(=O)COc2cc(C)ccc2C)c1 | 5.4% (inactive) |
| N#Cc1cc2sc3nnc(-c4ccncc4)n3c2cc1C#N | -18.2% (inactive) |
| CCOc1cc(C2c3c(n[nH]c3C)C(=O)N2c2ccc(Br)cc2)ccc1O (stereo not given) | 9.98% (inactive) |
| Cc1cc(NC(=O)CSc2ccc(Cl)cc2)no1 | -10.7% (inactive) |
| CC(C)[C@H](NC(=O)NC1CCCC1)C(=O)O | 15.2% (inactive) |
| CCOC(=O)c1[nH]c2ccc(OC)cc2c1NC(=O)CCN1CCC(C)CC1 | -0.37% (inactive) |
| CCc1nc(C)c(-c2ccccc2)c(=O)[nH]1 | 25.6% (inactive) |
| CN(C)c1ccc(NC(=O)CSCc2nc3c(nnn3Cc3ccc(F)cc3)c(=O)[nH]2)cc1 | 4.32% (inactive) |
| COc1ccc(C2CC(=O)c3cnc(NC(=O)c4ccccc4OC)nc3C2)c(OC)c1 (stereo not given) | -5.78% (inactive) |
| Cc1cnc(NC(=O)CSc2nc3ccccc3c(=O)[nH]2)s1 | 10.8% (inactive) |
| CCCOc1ccc(OCCSc2ncccn2)cc1 | 18.8% (inactive) |
| Cc1nnc(C)c2c(C)n(-c3ccc(Br)cc3)c(C)c12 | 17.2% (inactive) |

| Structure (SMILES) | differential viability (reversal) |
| --- | --- |
| COC(=O)c1cc(O)c(OCc2ccccc2)c(O)c1 | 18% (inactive) |
| O=C(c1ccc(Br)o1)N(c1ccc(Br)cc1)C1C=CS(=O)(=O)C1 (stereo not given) | 5.32% (inactive) |
| Cc1nn(-c2ccccc2)c(C)c1C(=O)OCC(=O)c1c(N)n(CC(C)C)c(=O)n(C)c1=O | -24.7% (inactive) |
| CC(=O)N1CCc2cc(S(=O)(=O)NC(C(=O)NCc3ccccc3)C(C)C)ccc21 (stereo not given) | 12.1% (inactive) |
| N#CC1=C(N)Oc2n[nH]c(-c3cccs3)c2C1c1cccs1 (stereo not given) | -2.47% (inactive) |
| Cc1cc(C(=O)CN2C(=O)c3ccccc3C2=O)c(C)n1Cc1cccs1 | 3.23% (inactive) |
| CCc1nnc(NC(=O)C2CCCN2S(=O)(=O)c2ccc(C)cc2)s1 (stereo not given) | 5.4% (inactive) |
| COC(=O)C1=C(C)C(c2cccs2)NC(=O)N1C (stereo not given) | 10.1% (inactive) |
| CCOC(=O)CSc1nnc([C@H](C)NC(=O)OC(C)(C)C)o1 | 20.2% (inactive) |
| O=C1CC(N2CCN(c3ccc(Cl)c(Cl)c3)CC2)C(=O)N1 (stereo not given) | 18.3% (inactive) |
| CCC(C)(C)n1nnnc1C(c1ccncc1)N1CCN(c2cccc(OC)c2)CC1 (stereo not given) | -0.525% (inactive) |
| COc1cccc(C(=O)OCn2nnc3ccccc3c2=O)c1 | 4.58% (inactive) |
| O=C(O)CCc1ccc(-c2ccc(F)cc2)n1CC(=O)O | 10.8% (inactive) |
| COC(=O)c1ccccc1S(=O)(=O)N(CCCO)Cc1cc2c(C)ccc(C)c2[nH]c1=O | -2.33% (inactive) |
| COC(=O)c1ccc(-c2ccc(CNCC(O)c3ccccc3)o2)cc1 (stereo not given) | 8.78% (inactive) |
| COC(=O)Nc1ccc(S(=O)(=O)N2CCN(c3ccc(F)cc3)CC2)cc1 | 3.18% (inactive) |
| O=C(Nc1ccc(O)cc1)C1CCCN1S(=O)(=O)c1ccc(F)cc1 (stereo not given) | 2.53% (inactive) |
| CCc1ccc(C=NC23CN4CN(CN(C4)C2)C3)s1 | 9.64% (inactive) |
| Cc1nnc(SCC(=O)N2c3ccccc3CC2C)s1 (stereo not given) | -0.71% (inactive) |
| COc1ccccc1S(=O)(=O)n1cc(Cc2ccccc2)c(N)n1 | 5.54% (inactive) |

Same assay, conditions: H69AR cells + 2 uM doxorubicin, CellTiter-Glo, 72 h; measured here: viability with 2 uM doxorubicin; at 10 µM; stronger effect = lower value

| Structure (SMILES) | viability [%] |
| --- | --- |
| O=S(=O)(Nc1ccc(Cc2ccncc2)cc1)N1CCCC1 | 98.6 |
| CCn1c(=O)cc(OCC(=O)NCCCN2CC(C)CC(C)C2)c2ccccc21 (stereo not given) | 75.5 |
| Nn1c(SCC(=O)Nc2ccc3c(c2)OCO3)nnc1C1CC1 | 92.2 |
| CCOP(=O)(c1ccc(N(C)C)cc1)C(O)c1ccccc1OC (stereo not given) | 95.1 |
| COc1ccc(C(=O)N2CCSC2=S)cc1OC | 93.6 |
| O=c1c2nnn(Cc3ccccc3)c2ncn1-c1ccccc1 | 103 |
| CCOc1ccc(NC(=O)CN(C)S(=O)(=O)c2cccs2)cc1 | 87.8 |
| O=c1[nH]c(SCc2cc(=O)n3ccccc3n2)nc2c1CCC2 | 83.6 |
| Cc1ccc(O)c(NC(=O)COc2cc(C)ccc2C)c1 | 84 |
| N#Cc1cc2sc3nnc(-c4ccncc4)n3c2cc1C#N | 50.5 |
| CCOc1cc(C2c3c(n[nH]c3C)C(=O)N2c2ccc(Br)cc2)ccc1O (stereo not given) | 62.9 |
| Cc1cc(NC(=O)CSc2ccc(Cl)cc2)no1 | 71.7 |
| CC(C)[C@H](NC(=O)NC1CCCC1)C(=O)O | 89 |
| CCOC(=O)c1[nH]c2ccc(OC)cc2c1NC(=O)CCN1CCC(C)CC1 | 97.2 |
| CCc1nc(C)c(-c2ccccc2)c(=O)[nH]1 | 87.2 |
| CN(C)c1ccc(NC(=O)CSCc2nc3c(nnn3Cc3ccc(F)cc3)c(=O)[nH]2)cc1 | 89.7 |
| COc1ccc(C2CC(=O)c3cnc(NC(=O)c4ccccc4OC)nc3C2)c(OC)c1 (stereo not given) | 92.7 |
| Cc1cnc(NC(=O)CSc2nc3ccccc3c(=O)[nH]2)s1 | 82.5 |
| CCCOc1ccc(OCCSc2ncccn2)cc1 | 83.1 |
| Cc1nnc(C)c2c(C)n(-c3ccc(Br)cc3)c(C)c12 | 87.2 |

| Structure (SMILES) | viability [%] |
| --- | --- |
| COC(=O)c1cc(O)c(OCc2ccccc2)c(O)c1 | 76.3 |
| O=C(c1ccc(Br)o1)N(c1ccc(Br)cc1)C1C=CS(=O)(=O)C1 (stereo not given) | 81.7 |
| Cc1nn(-c2ccccc2)c(C)c1C(=O)OCC(=O)c1c(N)n(CC(C)C)c(=O)n(C)c1=O | 102 |
| CC(=O)N1CCc2cc(S(=O)(=O)NC(C(=O)NCc3ccccc3)C(C)C)ccc21 (stereo not given) | 90.1 |
| N#CC1=C(N)Oc2n[nH]c(-c3cccs3)c2C1c1cccs1 (stereo not given) | 86.3 |
| Cc1cc(C(=O)CN2C(=O)c3ccccc3C2=O)c(C)n1Cc1cccs1 | 83 |
| CCc1nnc(NC(=O)C2CCCN2S(=O)(=O)c2ccc(C)cc2)s1 (stereo not given) | 112 |
| COC(=O)C1=C(C)C(c2cccs2)NC(=O)N1C (stereo not given) | 85.2 |
| CCOC(=O)CSc1nnc([C@H](C)NC(=O)OC(C)(C)C)o1 | 85.7 |
| O=C1CC(N2CCN(c3ccc(Cl)c(Cl)c3)CC2)C(=O)N1 (stereo not given) | 89.1 |
| CCC(C)(C)n1nnnc1C(c1ccncc1)N1CCN(c2cccc(OC)c2)CC1 (stereo not given) | 85.8 |
| COc1cccc(C(=O)OCn2nnc3ccccc3c2=O)c1 | 109 |
| O=C(O)CCc1ccc(-c2ccc(F)cc2)n1CC(=O)O | 87.2 |
| COC(=O)c1ccccc1S(=O)(=O)N(CCCO)Cc1cc2c(C)ccc(C)c2[nH]c1=O | 81.6 |
| COC(=O)c1ccc(-c2ccc(CNCC(O)c3ccccc3)o2)cc1 (stereo not given) | 92.2 |
| COC(=O)Nc1ccc(S(=O)(=O)N2CCN(c3ccc(F)cc3)CC2)cc1 | 94 |
| O=C(Nc1ccc(O)cc1)C1CCCN1S(=O)(=O)c1ccc(F)cc1 (stereo not given) | 94.7 |
| CCc1ccc(C=NC23CN4CN(CN(C4)C2)C3)s1 | 95.2 |
| Cc1nnc(SCC(=O)N2c3ccccc3CC2C)s1 (stereo not given) | 92.7 |
| COc1ccccc1S(=O)(=O)n1cc(Cc2ccccc2)c(N)n1 | 98.5 |
